Experimental data from the supplement of paper PMC9492666.
Where a name gives a salt, the structure may show the parent alone.

Experiments:
HCC1937 = assay: relative cell viability, compound + erastin, vs DMSO (fraction of DMSO control); higher = less growth inhibition; conditions: 72 h
MDA-MB-231 = assay: as above; conditions: 72 h
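Note: viability read by CCK-8 kit in 96-well plates, part of a combination screen pairing lipid-metabolism-targeting compounds with erastin.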

| SMILES | relative cell viability (HCC1937) | relative cell viability (MDA-MB-231) |
| --- | --- | --- |
| CC(C)(Oc1ccc(Cl)cc1)C(=O)O [Clofibric acid] + CCOc1ccccc1-n1c(C(C)N2CCN(C(=O)COc3ccc(Cl)cc3)CC2)nc2ccccc2c1=O [erastin] | 0.923 | 0.592 |
| CC[C@H](C)C(=O)O[C@H]1CCC=C2C=C[C@H](C)[C@H](CC[C@@H]3C[C@@H](O)CC(=O)O3)[C@H]21 [Mevastatin] + CCOc1ccccc1-n1c(C(C)N2CCN(C(=O)COc3ccc(Cl)cc3)CC2)nc2ccccc2c1=O [erastin] | 0.6 | 0.434 |
| C[C@H](CCOc1cccc(CC(=O)O)c1)N(Cc1cccc(C(F)(F)F)c1Cl)CC(c1ccccc1)c1ccccc1 + CCOc1ccccc1-n1c(C(C)N2CCN(C(=O)COc3ccc(Cl)cc3)CC2)nc2ccccc2c1=O [erastin] | 0.602 | 0.384 |
| O=C(O)Cc1cccc(OCCCN(Cc2cccc(C(F)(F)F)c2Cl)CC(c2ccccc2)c2ccccc2)c1 + CCOc1ccccc1-n1c(C(C)N2CCN(C(=O)COc3ccc(Cl)cc3)CC2)nc2ccccc2c1=O [erastin] | 0.855 | 0.478 |
| COC(=O)N(CC(=O)O)Cc1cccc(OCc2nc(-c3ccc(Cl)cc3)oc2C)c1 + CCOc1ccccc1-n1c(C(C)N2CCN(C(=O)COc3ccc(Cl)cc3)CC2)nc2ccccc2c1=O [erastin] | 0.734 | 0.627 |
| COc1ccc(N(C(=O)Nc2c(C)cccc2C)c2cc(Nc3ccc(N4CCN(C)CC4)cc3)ncn2)c(OC)c1 + CCOc1ccccc1-n1c(C(C)N2CCN(C(=O)COc3ccc(Cl)cc3)CC2)nc2ccccc2c1=O [erastin] | 0.553 | 0.852 |
| CC(=O)c1c(C)cc2cccc(O)c2c1O [Nepodin] + CCOc1ccccc1-n1c(C(C)N2CCN(C(=O)COc3ccc(Cl)cc3)CC2)nc2ccccc2c1=O [erastin] | 0.7 | 0.766 |
| CCOC(=O)C(C)(C)Oc1ccc(Cl)cc1 [Clofibrate] + CCOc1ccccc1-n1c(C(C)N2CCN(C(=O)COc3ccc(Cl)cc3)CC2)nc2ccccc2c1=O [erastin] | 0.801 | 0.653 |
| O=C(NC1CCN(CCCCC2(C(=O)NCC(F)(F)F)c3ccccc3-c3ccccc32)CC1)c1ccccc1-c1ccc(C(F)(F)F)cc1 [Lomitapide] + CCOc1ccccc1-n1c(C(C)N2CCN(C(=O)COc3ccc(Cl)cc3)CC2)nc2ccccc2c1=O [erastin] | 0.201 | 0.436 |
| CN1CCN(c2ccc(/C=C(\C#N)c3ccccc3Br)cc2)CC1 [DG172 (dihydrochloride)] + CCOc1ccccc1-n1c(C(C)N2CCN(C(=O)COc3ccc(Cl)cc3)CC2)nc2ccccc2c1=O [erastin] | 0.672 | 0.608 |
| COC(=O)/C=C/c1cccc(N(Cc2ccc(-c3ccc(N(C)C)cc3)cc2)C(=O)C2CCCCC2)c1 [Fexaramine] + CCOc1ccccc1-n1c(C(C)N2CCN(C(=O)COc3ccc(Cl)cc3)CC2)nc2ccccc2c1=O [erastin] | 0.5 | 1.08 |
| C/C=C(\CC[C@@H](C)[C@H]1CC[C@H]2[C@@H]3CC=C4C[C@@H](O)CC[C@]4(C)[C@H]3CC[C@]12C)C(C)C [Fucosterol] + CCOc1ccccc1-n1c(C(C)N2CCN(C(=O)COc3ccc(Cl)cc3)CC2)nc2ccccc2c1=O [erastin] | 0.685 | 0.881 |
| CC(C)(O)[C@@H]1Cc2cc3ccc(=O)oc3cc2O1 [marmesin] + CCOc1ccccc1-n1c(C(C)N2CCN(C(=O)COc3ccc(Cl)cc3)CC2)nc2ccccc2c1=O [erastin] | 0.645 | 0.646 |
| O=C1C=CC[C@@H]2[C@H]3CCCN4CCC[C@@H](CN12)[C@@H]34 [Sophocarpine] + CCOc1ccccc1-n1c(C(C)N2CCN(C(=O)COc3ccc(Cl)cc3)CC2)nc2ccccc2c1=O [erastin] | 0.705 | 0.856 |
| CC(C)(C)N1C(=O)C(Nc2ccc(N3CCCCC3)cc2)=C(c2ccccc2)S1(=O)=O + CCOc1ccccc1-n1c(C(C)N2CCN(C(=O)COc3ccc(Cl)cc3)CC2)nc2ccccc2c1=O [erastin] | 0.678 | 0.797 |
| Nc1ccc(C(=O)O)c(O)c1 [Aminopar] + CCOc1ccccc1-n1c(C(C)N2CCN(C(=O)COc3ccc(Cl)cc3)CC2)nc2ccccc2c1=O [erastin] | 0.773 | 0.664 |
| CN(C)C(=N)NC(=N)N [Metformin] + CCOc1ccccc1-n1c(C(C)N2CCN(C(=O)COc3ccc(Cl)cc3)CC2)nc2ccccc2c1=O [erastin] | 0.63 | 0.546 |
